In PubChem BioAssay (EPA / NIEHS):
Inconclusive results are not listed. Active and inactive are the calls of the source. Rule for the calls, unless noted: active = hit-call score of the fitted dose curve at least 0.9, where 1 is the maximum; inactive = score below 0.9.

Legend:
[1] = read-out: Pyruvate Dehydrogenase Kinase 4 (PDK4), PDK4 (gene 5166); experiment: LTEA_HepaRG_PDK4: Life Technologies and Expression Analysis (LTEA) Assay for Pyruvate Dehydrogenase Kinase 4 (PDK4) using HepaRG (AID 2283525); conditions: mRNA level, 48 h; actives raise or lower the signal
Procedure, shortened: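 Differentiated human HepaRG cells, pre-cultured 48 h, were exposed in duplicate for 48 h in serum-free induction medium to eight half-log concentrations up to 100 uM in 0.5% DMSO. PDK4 mRNA was quantified by qRT-PCR, normalized to ACTB, GAPDH and POLR2A, bidirectional fitting versus DMSO.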

[2] = read-out: NAD(P)H dehydrogenase [quinone] 1 (NQO1), NQO1 (gene 1728); experiment: LTEA_HepaRG_NQO1: Life Technologies and Expression Analysis (LTEA) Assay for NAD(P)H dehydrogenase [quinone] 1 (NQO1) using HepaRG (AID 2283526); conditions: mRNA level, 48 h; actives raise or lower the signal
Procedure, shortened: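 Differentiated human HepaRG cells in serum-free induction medium, dosed in duplicate for 48 h at 8 half-log concentrations up to 100 uM in 0.5% DMSO. NQO1 mRNA by qRT-PCR normalized to ACTB, GAPDH, POLR2A; bidirectional fit versus DMSO baseline.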

[3] = read-out: Nuclear factor erythroid 2-related factor 2 (Homo sapiens) (UniProt Q16236); experiment: LTEA_HepaRG_NFE2L2: Life Technologies and Expression Analysis (LTEA) Assay for Nuclear factor erythroid 2-related factor 2 (NFE2L2) Transcription Factor using HepaRG (AID 2283527); conditions: mRNA level, 48 h; actives raise or lower the signal;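 note: TaqMan qRT-PCR transcript level normalised to ACTB GAPDH and POLR2A housekeeping genes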
Procedure, shortened: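 Differentiated human HepaRG cells in serum-free induction medium were exposed for 48 h to eight concentrations (top 100 uM, half-log dilutions, 0.5% DMSO), in duplicate. NFE2L2 mRNA was quantified by TaqMan qRT-PCR, normalized to ACTB, GAPDH and POLR2A, with bidirectional fitting versus DMSO.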

[4] = read-out: succinate dehydrogenase complex iron sulfur subunit B (SDHB), SDHB (gene 6390); experiment: LTEA_HepaRG_SDHB: Life Technologies and Expression Analysis (LTEA) Assay for succinate dehydrogenase complex iron sulfur subunit B (SDHB) using HepaRG (AID 2283528); conditions: mRNA level, 48 h; actives raise or lower the signal
Procedure, shortened: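 A human HepaRG culture in serum-free induction medium received test chemicals for 48 h over an eight-point range capped at 100 uM. SDHB expression change was quantified by qRT-PCR.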

[5] = read-out: Signal transducer and activator of transcription 3 (Homo sapiens) (UniProt P40763); experiment: LTEA_HepaRG_STAT3: Life Technologies and Expression Analysis (LTEA) Assay for Signal transducer and activator of transcription (STAT3) using HepaRG (AID 2283529); conditions: mRNA level, 48 h; actives raise or lower the signal
Procedure, shortened: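 Differentiated human HepaRG cells in serum-free induction medium were exposed in duplicate for 48 h to eight half-log concentrations up to 100 uM in 0.5% DMSO. STAT3 mRNA was quantified by TaqMan qRT-PCR, normalized to ACTB, GAPDH and POLR2A, and fitted bidirectionally against DMSO.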

[6] = read-out: solute carrier (SLCO1B1), SLCO1B1 (gene 10599); experiment: LTEA_HepaRG_SLCO1B1: Life Technologies and Expression Analysis (LTEA) Assay for solute carrier (SLCO1B1) using HepaRG (AID 2283530); conditions: mRNA level, 48 h; actives raise or lower the signal
Procedure, shortened: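 Human HepaRG cultures treated for 48 h with an eight-concentration half-log series topping at 100 uM; SLCO1B1 measured by qRT-PCR and fitted bidirectionally relative to DMSO.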

[7] = read-out: sulfotransferase 2A1 (SULT2A1), SULT2A1 (gene 6822); experiment: LTEA_HepaRG_SULT2A1: Life Technologies and Expression Analysis (LTEA) Assay for sulfotransferase 2A1 (SULT2A1) using HepaRG (AID 2283531); conditions: mRNA level, 48 h; actives raise or lower the signal
Procedure, shortened: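 Gene-expression endpoint in a human liver cell line: SULT2A1 mRNA change after 48 h chemical treatment, curves fitted in both directions relative to 0.5% DMSO vehicle. Concentrations spanned eight half-log steps from 100 uM.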

[8] = read-out: Transforming Growth Factor (TGFA), TGFA (gene 7039); experiment: LTEA_HepaRG_TGFA: Life Technologies and Expression Analysis (LTEA) Assay for Transforming Growth Factor (TGFA) using HepaRG (AID 2283532); conditions: mRNA level, 48 h; actives raise or lower the signal
Procedure, shortened: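 Differentiated human HepaRG cells, plated 48 h then switched to serum-free induction medium, were exposed in duplicate for 48 h to 8-point half-log series from 100 uM in 0.5% DMSO. TGFA mRNA measured by qRT-PCR, normalized to ACTB/GAPDH/POLR2A, bidirectional fit versus DMSO.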

[9] = read-out: Transforming Growth Factor (TGFB1), TGFB1 (gene 7040); experiment: LTEA_HepaRG_TGFB1: Life Technologies and Expression Analysis (LTEA) Assay for Transforming Growth Factor (TGFB1) Transporter using HepaRG (AID 2283533); conditions: mRNA level, 48 h; actives raise or lower the signal
Procedure, shortened: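 Eight-point concentration-response (max 100 uM, half-log) in HepaRG under serum-free induction conditions, 48 h. TGFB1 mRNA by qRT-PCR, housekeeping-normalized.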

TIMP1, TIMP1 (gene 7076) = experiment: LTEA_HepaRG_TIMP1: Life Technologies and Expression Analysis (LTEA) Assay for TIMP1 using HepaRG (AID 2283534); conditions: mRNA level, 48 h; actives raise or lower the signal;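 note: TaqMan qRT-PCR signal normalized to ACTB GAPDH and POLR2A housekeeping genes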
Procedure, shortened: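 TIMP1 induction or repression in HepaRG cells after 48 h chemical exposure (eight concentrations, highest 100 uM), assessed by normalized qRT-PCR with bidirectional fitting to DMSO controls.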

[10] = read-out: Tumor necrosis factor receptor 1 (TNFRSF1A), TNFRSF1A (gene 7132); experiment: LTEA_HepaRG_TNFRSF1A: Life Technologies and Expression Analysis (LTEA) Assay for Tumor necrosis factor receptor 1 (TNFRSF1A) using HepaRG (AID 2283535); conditions: mRNA level, 48 h; actives raise or lower the signal
Procedure, shortened: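 Assay uses 48 h chemical treatment of differentiated HepaRG monolayers, tested in duplicate at eight concentrations from 100 uM downward in 0.5% DMSO. mRNA is normalized to ACTB, GAPDH and POLR2A, with induction or suppression fitted relative to vehicle.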

[11] = read-out: Thyroid Hormone Responsive (THRSP), THRSP (gene 7069); experiment: LTEA_HepaRG_THRSP: Life Technologies and Expression Analysis (LTEA) Assay for Thyroid Hormone Responsive (THRSP) using HepaRG (AID 2283536); conditions: mRNA level, 48 h; actives raise or lower the signal
Procedure, shortened: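 Differentiated human HepaRG cells were exposed in duplicate for 48 h in serum-free induction medium to eight concentrations (top 100 uM, half-log steps, 0.5% DMSO). Expression was quantified by TaqMan qRT-PCR, normalized to ACTB, GAPDH and POLR2A, with bidirectional fitting against DMSO.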

[12] = read-out: Cellular tumor antigen p53 (Homo sapiens) (UniProt P04637); experiment: LTEA_HepaRG_TP53: Life Technologies and Expression Analysis (LTEA) Assay for Tumor Protein P53 (TP53) using HepaRG (AID 2283537); conditions: mRNA level, 48 h; actives raise or lower the signal
Procedure, shortened: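 Gain or loss of TP53 mRNA signal is scored relative to 0.5% DMSO after 48 h chemical treatment of HepaRG liver cells, tested in duplicate at eight half-log concentrations up to 100 uM.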

[13] = read-out: UDP glucuronosyltransferase (UGT1A1), UGT1A1 (gene 54658); experiment: LTEA_HepaRG_UGT1A1: Life Technologies and Expression Analysis (LTEA) Assay for UDP glucuronosyltransferase (UGT1A1) using HepaRG (AID 2283538); conditions: mRNA level, 48 h; actives raise or lower the signal
Procedure, shortened: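 HepaRG cells, 0.5% DMSO vehicle, 48 h exposure in serum-free induction medium to 8-point half-log series topping at 100 uM, in duplicate. UGT1A1 mRNA by Fluidigm qRT-PCR, normalized to ACTB/GAPDH/POLR2A; bidirectional fit versus DMSO.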

[14] = read-out: UDP glucuronosyltransferase (UGT1A6), UGT1A6 (gene 54578); experiment: LTEA_HepaRG_UGT1A6: Life Technologies and Expression Analysis (LTEA) Assay for UDP glucuronosyltransferase (UGT1A6) using HepaRG (AID 2283539); conditions: mRNA level, 48 h; actives raise or lower the signal
Procedure, shortened: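 Measures mRNA change in HepaRG hepatic cells exposed 48 h to chemicals (eight-point, maximum 100 uM, 0.5% DMSO vehicle) in serum-free induction medium. Expression normalized to endogenous controls; DMSO served as negative control and baseline.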

[15] = read-out: X-box binding protein 1 (XBP1), XBP1 (gene 7494); experiment: LTEA_HepaRG_XBP1: Life Technologies and Expression Analysis (LTEA) Assay for X-box binding protein 1 (XBP1) using HepaRG (AID 2283540); conditions: mRNA level, 48 h; actives raise or lower the signal
Procedure, shortened: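 Eight concentrations (half-log, highest 100 uM, 0.5% DMSO) tested in duplicate on HepaRG cells over 48 h in serum-free induction medium; qRT-PCR of XBP1 normalised to ACTB, GAPDH, POLR2A.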

[16] = LTEA_HepaRG_LDH_cytotoxicity: Cytotoxicity Assessment in the Life Technologies and Expression Analysis (LTEA) Assay (AID 2283563; active = hit-call score of the fitted dose curve at least 0.9, where 1 is the maximum)
Procedure, shortened: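 Spent-medium LDH after 48 h chemical exposure of HepaRG cells in serum-free induction medium; eight concentrations, half-log dilutions from 100 uM, duplicate wells, fitted upward relative to 0.5% DMSO.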

[17] = Tanguay_ZF_120hpf_MORT_legacy: (Legacy) Oregon State University Tanguay Lab 120 Hour Post-fertilization zebrafish Assay for Mortality (AID 2283633; active = hit-call score of the fitted dose curve at least 0.9, where 1 is the maximum)
Procedure, shortened: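 Single dechorionated Tropical 5D embryos were held with test chemical (0.64% DMSO final) from 6 to 120 hpf at 28C under foil. Deaths at 24 or 120 hpf were recorded as binary calls, analysed for increase over DMSO controls.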

[18] = Tanguay_ZF_120hpf_YSE_legacy: (Legacy) Oregon State University Tanguay Lab 120 Hour Post-fertilization zebrafish Assay for Yolk Sac Edema (AID 2283634; active = hit-call score of the fitted dose curve at least 0.9, where 1 is the maximum)
Procedure, shortened: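 Single dechorionated embryos were held in sealed plates at 28C with test chemical (0.64% DMSO final) from 6 hpf until 120 hpf. Edema of the yolk sac was then recorded as a binary endpoint; non-mortality endpoints were skipped for dead embryos.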

[19] = Tanguay_ZF_120hpf_EYE_legacy: (Legacy) Oregon State University Tanguay Lab 120 Hour Post-fertilization zebrafish Assay for Eye Malformation (AID 2283636; active = hit-call score of the fitted dose curve at least 0.9, where 1 is the maximum;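 note: binary presence or absence of eye malformation scored by brightfield in 120 hpf larvae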)
Procedure, shortened: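 Dechorionated wild-type Tropical 5D zebrafish embryos were exposed statically from 6 hpf, one per well, to 120 hpf at 28C in sealed, foil-covered plates with 0.64% DMSO. Eye malformation was scored present/absent by brightfield microscopy against DMSO controls.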

Measured: outcome

Chain of Signal transducer and activator of transcription 3 (Homo sapiens) (P40763 whole entry, looked up): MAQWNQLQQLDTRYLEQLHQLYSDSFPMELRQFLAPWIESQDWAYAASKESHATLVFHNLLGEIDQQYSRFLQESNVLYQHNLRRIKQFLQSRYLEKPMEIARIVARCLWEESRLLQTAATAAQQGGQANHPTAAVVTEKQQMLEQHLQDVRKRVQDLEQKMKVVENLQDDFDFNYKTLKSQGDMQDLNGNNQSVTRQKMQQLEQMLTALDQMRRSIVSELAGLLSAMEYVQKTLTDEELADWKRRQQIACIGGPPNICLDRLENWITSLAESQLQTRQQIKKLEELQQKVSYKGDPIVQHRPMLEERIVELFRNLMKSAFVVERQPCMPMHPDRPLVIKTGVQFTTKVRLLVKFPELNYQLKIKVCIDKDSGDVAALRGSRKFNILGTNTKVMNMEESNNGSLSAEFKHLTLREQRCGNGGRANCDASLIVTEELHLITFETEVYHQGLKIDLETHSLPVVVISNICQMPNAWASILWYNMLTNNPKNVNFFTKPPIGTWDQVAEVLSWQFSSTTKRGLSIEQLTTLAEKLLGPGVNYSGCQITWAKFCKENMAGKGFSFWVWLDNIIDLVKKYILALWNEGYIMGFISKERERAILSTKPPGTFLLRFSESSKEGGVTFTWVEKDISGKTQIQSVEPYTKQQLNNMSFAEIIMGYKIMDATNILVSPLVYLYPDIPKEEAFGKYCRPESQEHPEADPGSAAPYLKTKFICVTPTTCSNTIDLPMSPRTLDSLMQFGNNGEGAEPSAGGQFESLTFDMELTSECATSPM
Chain of Cellular tumor antigen p53 (Homo sapiens) (P04637 whole entry, looked up): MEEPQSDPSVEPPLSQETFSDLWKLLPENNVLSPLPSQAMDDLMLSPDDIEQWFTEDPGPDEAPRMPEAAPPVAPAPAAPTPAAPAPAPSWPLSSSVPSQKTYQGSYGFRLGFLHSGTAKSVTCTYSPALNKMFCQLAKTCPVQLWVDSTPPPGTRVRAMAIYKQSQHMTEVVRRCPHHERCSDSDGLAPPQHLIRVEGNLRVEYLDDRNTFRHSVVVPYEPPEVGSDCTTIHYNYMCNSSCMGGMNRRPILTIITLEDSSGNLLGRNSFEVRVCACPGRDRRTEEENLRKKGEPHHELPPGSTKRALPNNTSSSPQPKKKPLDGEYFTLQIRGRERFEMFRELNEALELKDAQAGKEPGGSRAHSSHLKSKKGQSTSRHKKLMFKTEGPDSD
Chain of Nuclear factor erythroid 2-related factor 2 (Homo sapiens) (Q16236 whole entry, looked up): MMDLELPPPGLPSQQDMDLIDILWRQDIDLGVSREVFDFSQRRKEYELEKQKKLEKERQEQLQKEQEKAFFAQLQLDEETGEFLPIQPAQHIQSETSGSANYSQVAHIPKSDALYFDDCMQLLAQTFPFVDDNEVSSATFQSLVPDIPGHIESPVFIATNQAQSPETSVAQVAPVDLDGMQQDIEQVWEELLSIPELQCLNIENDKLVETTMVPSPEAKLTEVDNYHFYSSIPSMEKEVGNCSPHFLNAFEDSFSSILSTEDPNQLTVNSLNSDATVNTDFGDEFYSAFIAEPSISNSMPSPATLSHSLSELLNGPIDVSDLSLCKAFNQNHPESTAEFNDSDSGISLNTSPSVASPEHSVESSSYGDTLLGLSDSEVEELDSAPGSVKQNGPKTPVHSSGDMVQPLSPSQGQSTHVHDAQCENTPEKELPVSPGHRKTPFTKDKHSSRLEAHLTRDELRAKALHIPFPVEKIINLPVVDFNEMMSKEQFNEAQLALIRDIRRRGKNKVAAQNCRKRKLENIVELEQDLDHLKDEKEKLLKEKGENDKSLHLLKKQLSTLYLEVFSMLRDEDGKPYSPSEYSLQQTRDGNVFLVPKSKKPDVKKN

CCC(C)=NO
inactive: all assays above
